Screens deposited in PubChem BioAssay by National Center for Advancing Translational Sciences (NCATS).
ELG1 repair inh: blocks ELG1-dependent DNA repair in HEK293T cells; HEK293T ELG1-luciferase reporter, luminescence, 16 h; DNA damage induced by 5-fluorouridine; Potency, µM (series often up to 46.1 µM), inactives show at the highest dose activity change, negative = inhibition, usual class: inhibitors; actives 2.3% (n = 330,000); AID 504467; note: potency is the fitted concentration of half-maximal effect; nearly all actives have a fitted effect of over 55% in size
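Luminescence from the luciferase reporter, measured 30 min after ONE-Glo reagent at room temperature, was the read-out. Beforehand, 2,000 cells per well were exposed for 16 hr at 37 °C to 5-fluorouridine together with compound or vehicle.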
HT1080 IDH1KD tx: HT-1080 IDH1 knockdown cell toxicity (counter line). Potency, µM (highest dose often 46.1 µM), without a hit: at the top dose activity, negative = toxicity, hits mostly cytotoxic. HT-1080 IDH1 knockdown viability, ATP luminescence, 48 h. actives 2% (n = 360,000). AID 686971;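 note: potency is the fitted concentration of half-maximal effect; 0% = DMSO wells and -100% = cell-free medium wells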
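% activity derives from luminescence (CellTiter-Glo), normalised to DMSO and no-cell wells. HT-1080-IDH1KD cells, 750/well, had 48 h compound exposure at 37 °C.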
HT1080-NT tox: kills 2HG-producing HT-1080-NT fibrosarcoma cells; HT-1080-NT fibrosarcoma viability, CellTiter-Glo ATP luminescence, 48 h; Potency, µM (highest dose often 46.1 µM), for the others: at the top dose activity, negative = less viability, most hits filed as cytotoxic; actives 1.6% (n = 360,000);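 note: NT is the 2HG producing partner of a matched IDH1 knockdown line; potency is the fitted concentration of half-maximal effect; 0% = DMSO-treated cells and -100% = media-only wells without cells; nearly all actives have a fitted effect of over 55% in size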
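Luminescent CellTiter-Glo readout after 48 hours of compound exposure at 37 degrees C defined viability of HT-1080-NT cells. Activity was normalized to DMSO wells and cell-free media wells; concentration-response curves were fitted and assigned curve classes.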
TDP1 cell noCPT: qHTS for Inhibitors of human tyrosyl-DNA phosphodiesterase 1 (TDP1): qHTS in cells in absence of CPT; DT40 Tdp1-/- hTDP1 cells, no CPT, ATP luminescence, 48 h; Potency, µM (series often up to 46.2 µM), inactives show top-dose activity change, negative = growth inhibition, most hits filed as inhibitors; actives 15% (n = 420,000); AID 686978, 2013; note: potency is the fitted concentration of half-maximal effect; nearly all actives have a fitted effect of over 55% in size
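No-CPT arm: Tdp1-/-;hTDP1 DT40 cells (400/well) plus compounds, incubated ≥48 hr at 37 °C. Readout CellTiter-Glo luminescence.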
IL1B secr inh: inhibitors of inflammasome signaling (IL-1 beta secretion) | activity change, % at 57.5 µM | THP-1 LPS/ATP IL-1B secretion, AlphaLISA, 16 h; hits give low values | actives 4.7% (n = 360,000); in the data active = activity change below about -50%; inconclusive = mostly about -30% to -49%
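THP-1 cells pretreated 1 hr with compounds (up to 57.5 uM final), then stimulated with LPS (250 ng/mL final) plus ATP (1.25 mM final); secreted IL-1B measured by AlphaLISA after 16 hr, decreased signal indicating inhibition.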
DT40 TDP1 CPT: growth inhibition of DT40 Tdp1-/-;hTDP1 cells with camptothecin (screen for TDP1 inhibitors); chicken DT40 Tdp1-/-;hTDP1 cells + 20 nM CPT, ATP luminescence, 48 h; Potency, µM (series often up to 46.2 µM), for inactives: at the highest dose activity change, negative = growth inhibition, usual class: inhibitors; actives 12% (n = 420,000); AID 686979; note: potency is the fitted concentration of half-maximal effect; nearly all actives have a fitted effect of over 55% in size
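Chicken DT40 Tdp1-/- cells stably complemented with human TDP1 were seeded at 400 cells/well in medium containing 20 nM camptothecin, exposed to pin-transferred compounds, and grown at 37 °C for at least 48 hr. Viability was read as ATP luminescence.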
* = called active by the depositor; ? = inconclusive; · = no result shown; [ ] = another dose, or the depositor's remark. Rows were chosen to be rich in hits. Some 19% of all compounds tested hit in one or more screens of this group. Unless noted, calls come from the whole dose curve; as a rule, active = well fitted curve in the direction sought with a large enough effect; inconclusive = small, poorly fitted or top-dose-only effect, or another doubt; inactive = no such curve, though single readings can be large; an effect the other way counts as inactive or inconclusive. Unless noted, % is set by controls: 0 for no effect and ±100 for the full control effect.

SMILES	ELG1 repair inh	HT1080 IDH1KD tx	HT1080-NT tox	TDP1 cell noCPT	IL1B secr inh	DT40 TDP1 CPT
Cc1ccc2nc(N/N=C/c3ccccc3F)nc(-c3ccccc3)c2c1	?	-0.7%	5.1%	?	-52.6*	?
CCC(C)Sc1ccc(-c2nc3ccc(C)cn3c2NCc2ccccc2)cc1 (stereo not given)	?	-10.1%	-12.4%	16.4µM*	?	23.1µM*
O=C(NCc1ccccc1Br)c1ccc2c(c1)nc1n2CCOC1	·	·	·	-17.3%	·	-7.0%
COc1ccc(N2C(=O)CSC23C(=O)N(CC(=O)NCc2ccccc2)c2ccccc23)cc1 (stereo not given)	·	·	·	?	·	-5.4%
O=C1/C(=C\c2ccco2)CCC/C1=C\c1ccco1	?	-5.5%	8.7%	?	-64.4*	16.4µM*
COc1ccc(/C(C)=N/Nc2cccc(C(=O)O)c2)cc1OC	?	-2.0%	-1.6%	-1.9%	-1.1	-0.2%
CCc1cccc(NC(=O)CSC2=NS(=O)(=O)c3ccccc32)c1	7.4%	0.9%	-8.9%	4.11µM*	?	2.59µM*
COc1ccc(C(=O)Nc2ccc(S(=O)(=O)N3CCCC3)cc2)c(OC)c1	2.1%	-3.3%	0.7%	-26.2%	0.4	-28.6%
NC1=NC[C@@H](Cc2ccc(O)cc2)N1CCC12CC3CC(CC(C3)C1)C2	·	-10.2%	-7.5%	20.6µM*	-6.3	20.6µM*
Cc1ccc2nc(/C(C#N)=C\c3cc(C)n(-c4cccc([N+](=O)[O-])c4)c3C)[nH]c2c1	?	?	-3.4%[9.24 µM]	9.2µM*	?	8.2µM*
CCCNC(=O)C1(C)CCN1C(=O)Cc1ccc(C(C)C)cc1 (stereo not given)	·	2.1%	17.1%	?	41.0	-27.1%
Cc1ccccc1Cn1c(O)c(N=NC(=S)Nc2ccccc2F)c2ccccc21	5.8µM*	-12.9%	-12.8%	6.51µM*	-8.9	5.8µM*
O=C(COC(=O)/C=C/c1cccc(Cl)c1)NC1CC1	-0.7%	-2.7%	-2.1%	5.4%	-3.9	3.7%
COc1ccc(CN([C@H](CO)CC(C)C)S(=O)(=O)N(Cc2ccccc2)[C@H](CO)CC(C)C)cc1	?	6.51µM*	16.4µM*	23.1µM*	-87.6*	?
COc1ccc(C2=NOC(Cn3nc(C(=O)NCc4ccc(C)cc4)cc3-c3ccccc3)C2)cc1 (stereo not given)	?	-1.5%	-10.3%	20.6µM*	-9.0	?
CC(NCc1cccs1)C(=O)NC1CCCCC1 (stereo not given)	-5.1%	11.9%	2.1%	-0.8%	-62.2*	-29.6%
Cc1cccc(NC(=O)NNC(=O)COc2ccc([N+](=O)[O-])cc2)c1C	-4.7%	-8.3%	-6.7%	-10.8%	7.6	1.5%
CCCCS(=O)(=O)c1nc(-c2ccc(Br)cc2)cc(-c2ccccc2)c1C#N	·	·	·	2.59µM*	·	3.66µM*
N#Cc1ccc(/C=C/C(=O)c2cccnc2)cc1	?	?	?	14.6µM*	?	10.3µM*
COc1ccccc1CC(=O)N1CCN(c2ccc([N+](=O)[O-])cc2)CC1	?	-7.7%	-10.7%	9.2µM*	?	14.6µM*
CC(C)c1cccc(C(C)C)c1NC(=O)CCN1C(=O)NC2(CCCC2)C1=O	3.3%	-4.5%	-2.8%	-4.8%	-6.8	-12.8%
NC(=O)NN=C1CC2CC1C1C=CCC21 (stereo not given)	·	-0.4%	-4.3%	-26.2%	0.0	-2.0%
Nc1ccc(C(=O)NN2C(=O)[C@H](Cl)C2c2ccc(Cl)cc2)cc1 (stereo not given in full)	·	18.4µM*	?	3.66µM*	-103.6*	3.66µM*
